From the supplement of paper PMC7366291
Counter-ions that a name gives are not always drawn. ± gives the standard deviation.

System: Danio rerio Tg(wt1b:EGFP) embryo, pronephros
Assay: glomerular separation, fold change vs DMSO control; higher = glomeruli further apart (abnormal)
Conditions: 25 µM; exposure: 24-48 hpf
How it was run: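 In HEPES-buffered E3 with 0.003% PTU and 0.5% DMSO, dechorionated Tg(wt1b:EGFP) zebrafish embryos were exposed to 25 μM compound from 24 to 48 hpf at 28.5°C. Pronephroi were then imaged dorsally at 470 nm in 10 z-slices, in 96-well plates filled with agarose. On maximum projections, a Fiji macro turned 16 manually placed reference points into distances and angles, and values more than 2 SD from the feature mean were excluded. Features are fold changes relative to the mean of DMSO-treated embryos from the same day.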

`CC(C)Nc1cccnc1N1CCN(C(=O)c2cc3cc(NS(C)(=O)=O)ccc3[nH]2)CC1` [Delavirdine] and `OCC(O)CN1CCN(c2ccccc2)CC1` (racemic) [Dropropizine (R,S)] are within error of each other in glomerular separation: 0.975 ± 0.41 for the first, 0.917 ± 0.28 for the second.

`O=C(C1CCCCC1)N1CC(=O)N2CCc3ccccc3C2C1` (stereo not given) [Praziquantel] and `N=C(N)N1CCc2ccccc2C1` [Debrisoquin sulfate] are within error of each other in glomerular separation: 1.18 ± 0.28 for the first, 1.02 ± 0.24 for the second.

`Nc1cc(N2CCCCC2)nc(N)[n+]1[O-]` [Minoxidil] and `Cc1ccsc1/C=C/C1=NCCCN1C` [Morantel tartrate] are within error of each other in glomerular separation: 0.953 ± 0.24 for the first, 0.982 ± 0.26 for the second.

`CC(NCCC(c1ccccc1)c1ccccc1)c1ccccc1` (stereo not given) [Fendiline hydrochloride] and `CN(C)CCN(Cc1ccccc1)c1ccccn1` [Tripelennamine hydrochloride] are within error of each other in glomerular separation: 1.17 ± 0.28 for the first, 0.843 ± 0.37 for the second.

`C=CCN1CCCC1CNC(=O)c1cc2nn[nH]c2cc1OC` (stereo not given) [Alizapride hydrochloride] and `CCN1CCC[C@H]1CNC(=O)c1c(O)c(Cl)cc(Cl)c1OC` [Raclopride] are within error of each other in glomerular separation: 1.18 ± 0.37 for the first, 1.26 ± 0.47 for the second.

`CCOc1ccccc1OCC1CNCCO1` (stereo not given) [Viloxazine hydrochloride] and `C#CCN(C)Cc1ccccc1` [Pargyline hydrochloride] are within error of each other in glomerular separation: 1.35 ± 0.55 for the first, 1.04 ± 0.29 for the second.

`CC(=O)[C@H]1CC[C@H]2[C@@H]3CCC4=CC(=O)CC[C@]4(C)[C@H]3CC[C@]12C` [Progesterone] and `C=C1C[C@H]2[C@@H]3C=C(C)C4=CC(=O)CC[C@]4(C)[C@H]3CC[C@]2(C)[C@@]1(OC(C)=O)C(C)=O` [Melengestrol acetate] are within error of each other in glomerular separation: 3.48 ± 3.4 for the first, 0.846 ± 0.24 for the second.

Going from `Oc1c(I)cc(Cl)c2cccnc12` [Clioquinol] to `CC(C)Cn1cnc2c(N)nc3ccccc3c21` [Imiquimod], the glomerular separation falls from 4.35 ± 1.5 to 0.76 ± 0.31.

`CC(=O)N(CC(O)CO)c1c(I)c(C(=O)NCC(O)CO)c(I)c(C(=O)NCC(O)CO)c1I` (stereo not given) [Iohexol] and `CC(=O)N(CC(O)CN(C(C)=O)c1c(I)c(C(=O)NCC(O)CO)c(I)c(C(=O)NCC(O)CO)c1I)c1c(I)c(C(=O)NCC(O)CO)c(I)c(C(=O)NCC(O)CO)c1I` (stereo not given) [Iodixanol] are within error of each other in glomerular separation: 1.06 ± 0.38 for the first, 0.874 ± 0.28 for the second.

Compared with `Clc1ccc(C(Cn2ccnc2)OCc2c(Cl)cccc2Cl)c(Cl)c1` (stereo not given) [Isoconazole], `CC(C)(Oc1ccc(CCNC(=O)c2ccc(Cl)cc2)cc1)C(=O)O` [Bezafibrate] is lower in glomerular separation: 3.36 ± 1.9 for the first, 0.842 ± 0.27 for the second.

`CC[C@H](c1ccc(O)cc1)[C@@H](CC)c1ccc(O)cc1` [Hexestrol] and `Cc1ccc(C(=O)c2ccc(CC(=O)O)n2C)cc1` [Tolmetin sodium salt dihydrate] are within error of each other in glomerular separation: 1.04 ± 0.38 for the first, 1.55 ± 0.69 for the second.

`Cc1cccn2c(=O)c(-c3nnn[nH]3)cnc12` [Pemirolast potassium] and `c1ccc(CNc2ncnc3nc[nH]c23)cc1` [Aminopurine, 6-benzyl] are within error of each other in glomerular separation: 1.25 ± 0.38 for the first, 1.17 ± 0.43 for the second.

`CC[N+](C)(CC)CCC[n+]1c(-c2ccccc2)c2cc(N)ccc2c2ccc(N)cc21` [Propidium iodide] and `CCCCOc1cc(C(=O)NCCN(CC)CC)c2ccccc2n1` [Dibucaine] are within error of each other in glomerular separation: 0.946 ± 0.41 for the first, 1.35 ± 0.37 for the second.

`CC(C)(O/N=C(\C(=O)N[C@@H]1C(=O)N2C(C(=O)[O-])=C(C[n+]3ccccc3)CS[C@H]12)c1csc(N)n1)C(=O)O` [Ceftazidime pentahydrate] and `CO/N=C(\C(=O)N[C@@H]1C(=O)N2C(C(=O)O)=C(COC(N)=O)CS[C@H]12)c1ccco1` [Cefuroxime sodium salt] are within error of each other in glomerular separation: 0.761 ± 0.12 for the first, 1.05 ± 0.35 for the second.

`CNCCc1ccccn1` [Betahistine mesylate] and `CN1C(C(=O)Nc2ccccn2)=C(O)c2sccc2S1(=O)=O` [Tenoxicam] are within error of each other in glomerular separation: 0.815 ± 0.39 for the first, 0.97 ± 0.16 for the second.

`COc1cc(C(=O)OCCCN2CCCN(CCCOC(=O)c3cc(OC)c(OC)c(OC)c3)CC2)cc(OC)c1OC` [Dilazep dihydrochloride] and `COCCOC(=O)C1=C(C)NC(C)=C(C(=O)OC(C)C)C1c1cccc([N+](=O)[O-])c1` (stereo not given) [Nimodipine] are within error of each other in glomerular separation: 1 ± 0.36 for the first, 1.64 ± 1.1 for the second.

`CCC(C)(C)c1ccc(CC(C)CN2C[C@@H](C)O[C@@H](C)C2)cc1` (stereo not given in full) [Amorolfine hydrochloride] and `CC(C)(C)NC(=O)[C@@H]1C[C@@H]2CCCC[C@@H]2CN1C[C@@H](O)[C@H](Cc1ccccc1)NC(=O)[C@H](CC(N)=O)NC(=O)c1ccc2ccccc2n1` [Saquinavir mesylate] are within error of each other in glomerular separation: 0.874 ± 0.48 for the first, 1.08 ± 0.35 for the second.

`CO[C@@]1(NC(=O)CSCC#N)C(=O)N2C(C(=O)O)=C(CSc3nnnn3C)CS[C@@H]21` [Cefmetazole sodium salt] and `CC(=O)OCC1=C(C(=O)O)N2C(=O)[C@@H](NC(=O)Cc3cccs3)[C@H]2SC1` [Cephalothin sodium salt] are within error of each other in glomerular separation: 0.79 ± 0.16 for the first, 0.848 ± 0.31 for the second.

`COc1ccc2c3c1O[C@H]1C[C@@H](O)C=C[C@@]31CCN(C)C2` [Galanthamine hydrobromide] and `Cc1noc(NS(=O)(=O)c2ccc(N)cc2)c1C` [Sulfisoxazole] are within error of each other in glomerular separation: 1.08 ± 0.38 for the first, 0.975 ± 0.37 for the second.

Compared with `CC1=C(/C=C/C(C)=C/C=C/C(C)=C/C(=O)O)C(C)(C)CCC1` [Retinoic acid], `C[C@H]1O[C@H](O[C@H]2[C@H](O)[C@@H](O)[C@@H](O[C@H]3[C@H](O)[C@@H](O)C(O)O[C@@H]3CO)O[C@@H]2CO)[C@H](O)[C@@H](O)[C@@H]1N[C@H]1C=C(CO)[C@@H](O)[C@H](O)[C@H]1O` (stereo not given in full) [Acarbose] is lower in glomerular separation: 3.15 ± 1.8 for the first, 0.951 ± 0.24 for the second.
